Pf Dd2 inh: qHTS Primary assay for Inhibitors of Plasmodium falciparum Dd2 growth in vitro; P. falciparum Dd2 growth, SYBR Green, 72 h; actives 4.3% (n = 120,000); Potency, µM (top dose mostly 28.9 µM), without a hit: at the top dose activity, negative = inhibition, usual class: inhibitors; active = well fitted inhibition curve with a large enough effect;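 also: plate controls were DMSO vehicle for no effect and reference drug for full effect; nearly all actives have a fitted effect of over 65% in size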
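Readout: SYBR Green fluorescence, 485 nm excitation, 535 nm emission, after ~16 h lysis at 37C. Before that, Dd2-infected red cells (2.5% hematocrit) grew 72 h with compound, 29 uM top final concentration.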
* = called active by the depositor; i = inactive; ! = a repeat was not active; [ ] = remark or other dose. The full list was thinned out, with hits kept by preference. Potency is read from the fitted curve at half-maximal effect.

SMILES	Pf Dd2 inh
CC(=O)N1CCc2c(sc(NC(=O)CSc3ccccc3)c2-c2nc3ccccc3s2)C1	2µM*
CC(C)CN1CC(C(=O)NCc2nc(-c3ccccc3)no2)CC1=O (configuration not stated)	-8%
CCS(=O)(=O)NCc1nc(-c2ccc(C)cc2)c(-c2ccccn2)[nH]1	-24%
Cc1ccc(C2=NC3(CCN(C(=O)c4ccccc4C)CC3)ON2)cc1	6.3µM*
CC(C)CN1Cc2ccccc2-n2ccnc2C12CCN(C(=O)C(C)C)CC2	-21%[5.79 µM]
O=C1Nc2ccccc2CC12CCCN2C1CCCCC1 (configuration not stated)	10µM*
Cc1ccc(S(=O)(=O)N2CCC(CC(=O)NCc3ccccc3)C2)cc1F (configuration not stated)	i
CN(Cc1ccc(OC(F)(F)F)cc1)Cc1ccccc1C(F)(F)F	-18%
Cc1cccc(C)c1NC(=O)C1CCN(S(=O)(=O)c2cccc3nsnc23)CC1	16%
O=c1c(S(=O)(=O)c2cccc(Cl)c2)cn(Cc2ccccc2)c2cc(N3CCCCC3)c(F)cc12	i
N[C@@H]1CC[C@H](C(=O)NCc2csc(N3CCCC3)n2)C1	11µM*
C#C[C@H]1CN2CC[C@H]1C[C@@H]2CNS(=O)(=O)CCC	i
O=C(NC1CCCCC1)c1ccc2c(c1)sc1nc(-c3ccccc3)cn12	i
O=C(Cc1ccccc1)N1Cc2ccccc2CC2(CCCN2Cc2ccncc2)C1 (configuration not stated)	8.9µM*
O=c1c(S(=O)(=O)c2ccccc2)cn(Cc2cccc(F)c2)c2cc(N3CCCC3)c(F)cc12	-14%
O=C(c1ccc(-c2ncc3cnc(C4=CCOCC4)cn23)cc1)N1CCc2ccccc2C1	i
COc1ccc(C(C)NC(=O)CN2C(=O)NC3(CCS(=O)(=O)CC3)C2=O)cc1 (configuration not stated)	-15%
COc1ccccc1NC(=O)c1cc2c(n1C)CCN(Cc1ccc(F)cc1)C2	-10%
COc1ncc(-c2nc(-c3c(C)noc3C)cc3c2cc(C)n3CCN(C)C)cn1	14µM*
O=C1CC2CCCC(C1)N2C(=O)c1cccc(Br)c1	-9%[44.1 µM]
O=C1CO[C@H]2CN(C3CCC3)C[C@H]2N1c1ccccc1	-12%[44.1 µM]
O=C(O)c1ccc(-c2nc3ccncc3[nH]2)cc1	1.3µM*!
Cc1nc2cc(N3CCC(C(=O)NCCC4=CCCCC4)CC3)cnc2nc1C	-19%
CCOc1ccc2nc(N(Cc3cccnc3)C(=O)C3CCCCC3)sc2c1	2.2µM*
C[C@H]1CCCN1C(=O)c1nnc(COc2ccccc2)n1-c1ccccc1	-13%[44.1 µM]
SMILES	Pf Dd2 inh
COC(=O)[C@H]1CN(C(=O)c2cccnc2)CCN1C(=O)CSC	-6%[44.1 µM]
NCCn1cc(C(=O)N2CCC(Oc3ccncc3)CC2)nn1	7%
O=C1NCCCCCCN(C(=O)Nc2ccccc2)[C@H]2CCCC[C@@H]12	7%
O=c1c2cc3c(cc2n(Cc2cccc(Cl)c2)c(=O)n1Cc1nc(-c2ccccc2)no1)OCO3	16%
O=C1[C@H]2CN(Cc3ccc(C(F)(F)F)cc3)C[C@H]2C(=O)N1CCc1ccccc1	i
O=C1CCN(C(=O)CCCc2c[nH]c3ccccc23)CCCOCCN1	-21%
COCCNC(=O)[C@H]1C[C@H](Oc2ccccc2)CN1S(=O)(=O)c1ccc(OC)cc1	17%
CC1CCCN(Cc2c(O)ccc3c(=O)c(Oc4ccccc4Cl)c(C(F)(F)F)oc23)C1 (configuration not stated)	0.89µM*
CCN1CCC(N2C[C@@H](COC)[C@H](c3nc(C)no3)C2)CC1	22%
Cc1nc(-c2ccco2)cc([C@H]2CN3CC[C@H]2C[C@@H]3CNC(=O)C2CC2)n1	i
Cc1cnc(CC2CCNC2)n1CC1CC1 (configuration not stated)	-14%
COc1ccccc1-c1cc([C@H]2CN3CC[C@H]2C[C@@H]3CNC(=O)c2ccc(C)cc2)n(C)n1	i
Cc1ccc(C(=O)N2CCC(CCC(=O)NC3CCCCCC3)CC2)cc1	-5%
O=C(c1cc2ccccc2[nH]1)N1CC2CC(C1)[C@@H]1CCCC(=O)N1C2 (some centres not stated)	-10%
CCOC(=O)c1c(C)oc2nc(C)nc(NCCc3ccc(Cl)cc3)c12	-18%
CCOc1ccccc1NC(=O)N1CCCCCCNC(=O)CC1c1ccccc1 (configuration not stated)	-41%
CC1=C[C@@H](CNC(=O)C2CCCCC2)[C@H](C(C)C)C[C@H]1CC(=O)N1CCN(c2ccccn2)CC1	10µM*
COCCNC(=O)c1cnn(-c2ccc(C)cc2C)c1C1CCN(C(=O)OC(C)(C)C)CC1	-13%
COCc1ncc(C)n1C1CCCNC1 (configuration not stated)	-10%
C=CCn1cc2c3c(cccc31)[C@H](CC(C)C)N[C@H](C(=O)NCc1ccccc1OC)C2	-9%[44.1 µM]
c1coc(-c2nc3ccncc3[nH]2)c1	-24%[44.1 µM]
Cc1ccc(F)cc1S(=O)(=O)N1C[C@@H](C)[C@@](C)(O)C1	-10%
COc1cc(NC(=O)NC(C)c2c(-n3cccc3)sc3c2CCCC3)cc(OC)c1OC (configuration not stated)	-17%
Cc1cccc(C(C(=O)N2CCC(CCn3ccnc3C)CC2)N(C)C)c1 (configuration not stated)	7.9µM*
COc1ccc2c(c1)C1(CCN(S(=O)(=O)c3ccc(Cl)cc3)C1)C(=O)N2C (configuration not stated)	i
SMILES	Pf Dd2 inh
Cc1ccc(Cn2c(=O)n(Cc3ccc(C(=O)NC4CCN(Cc5ccccc5)CC4)cc3)c(=O)c3ccccc32)cc1	7%
C=Cc1cccc(CN2CCC(CNC(=O)C3CCNCC3)C2)c1 (configuration not stated)	-7%
Cc1ncc2c(c1CNC(=O)c1ccccc1F)CCN(C(=O)Cc1ccc3c(c1)OCO3)C2	-13%
Cc1ccc(NC(=O)c2ccc3c(c2)N(C)C2CCCN2C3=O)cc1F (configuration not stated)	i
CCOc1ccc2c(c1)c(=O)c(C(=O)c1ccc(CC)cc1)cn2CC(=O)Nc1ccccc1OC	-7%
O=C(NC(=O)c1ccc(F)cc1)Nc1ccc(-c2cc(C(F)(F)F)nn2-c2ccccc2)cc1	27%
CC(=O)N1CCC(N2C[C@@H](F)[C@@H](OCc3nc4ccccc4[nH]3)C2)CC1	2%[44.1 µM]
Cc1ccc(F)c(OCC(=O)c2ccc3c(c2)N(CCCC(=O)N2CCOCC2)C(=O)CO3)c1	-8%
O=C(C1CCCC1)N1CC2(CCCCN2C2COC2)Cc2ccccc21 (configuration not stated)	21%
CC1CCCCN1Cc1c(O)ccc2c(=O)c(-c3ccc(Cl)cc3)c(C(F)(F)F)oc12 (configuration not stated)	10µM*
CCOc1ccc(NC(=O)N2CCc3cc(OC)c(OC)cc3C2CNC(=O)NC(C)C)cc1 (configuration not stated)	-3%
COc1ncccc1-c1nc(-c2c(C)noc2C)cc2c1cc(C)n2CCN(C)C	i
COc1ccc(CC(=O)N2Cc3ccccc3CC23CCCN(C(=O)CN)C3)cc1 (configuration not stated)	-21%
COc1ccc(C(=O)N2[C@H]3CC[C@@H]2c2cnc(-c4ccc(F)cc4)nc2C3)cc1F	i
CC(=O)N[C@@H]1C[C@H](Cc2ccccc2)O[C@H](c2c(C)nn(C(C)(C)C)c2C)C1	-21%
CN(C)Cc1nnc(C2CCN(C(=O)CCc3ccncc3)CC2)n1C	0%
